Reference: the supplement of paper PMC7695840
Counter-ions that a name gives are not always drawn.

How the values were obtained:
[1] = test system: Staphylococcus aureus MW2 delta-mecA (mecA-); experiment: normalized GFP fluorescence (growth of mecA- strain) (fraction of control range); higher = more growth of mecA- strain; conditions: compound concentration: 150 uM; cefoxitin: subinhibitory; fluorescent label: GFP
Summary of the method: (§1)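 Two pre-induced S. aureus MW2 strains, one with the gene labeled by DsRed and one lacking it labeled by GFP, were mixed 1:1 in LB with a subinhibitory antibiotic dose set daily. The mix went at 5 µL/well onto 150 μM compound (1.5% DMSO) in 1536-well plates, single replicate, and grew unshaken 20 h at 37 °C, 90% humidity. DsRed (540/590) and GFP (485/520) values were scaled per plate between single-strain control medians, and plates with high untreated ratios or rows with DsRed/GFP >10 were left out.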

[2] = test system: Staphylococcus aureus MW2 (mecA+); experiment: normalized DsRed fluorescence (growth of mecA+ strain) (fraction of control range); higher = more growth of mecA+ strain; conditions: compound concentration: 150 uM; cefoxitin: subinhibitory; fluorescent label: DsRed
Summary of the method: as §1

Structure (SMILES) | normalized GFP fluorescence [1] | normalized DsRed fluorescence [2]
C[C@]12C=CC(=O)C=C1CC[C@@H]1[C@@H]2[C@@H](O)C[C@@]2(C)[C@H]1CC[C@]2(O)C(=O)COC(=O)CCC(=O)O | 0.461 | 1.04
Clc1ccc(C(Cn2ccnc2)OCc2ccc(Sc3ccccc3)cc2)c(Cl)c1 (stereo not drawn) [Fenticonazole nitrate] | -0.002 | 0.0182
CCCN[C@H]1CCc2nc(N)sc2C1 [Pramipexole dihydrochloride monohydrate] | 0.713 | 0.597
CC(C)(S)[C@@H](N)C(=O)O | 0.302 | 1.21
C=CC[C@@H]1/C=C(\C)C[C@H](C)C[C@H](OC)[C@H]2O[C@@](O)(C(=O)C(=O)N3CCCC[C@H]3C(=O)O[C@H](/C(C)=C/[C@@H]3CC[C@@H](O)[C@H](OC)C3)[C@H](C)[C@@H](O)CC1=O)[C@H](C)C[C@@H]2OC [FK-506 (Tacrolimus)] | 0.0621 | 1.04
CCOC(=O)[C@H](CCc1ccccc1)N[C@H]1CS[C@H](c2cccs2)CN(CC(=O)O)C1=O [Temocapril HCl] | 0.372 | 0.936
C[C@H]1C[C@H]2[C@@H]3CCC4=CC(=O)C=C[C@]4(C)[C@@]3(F)[C@@H](O)C[C@]2(C)[C@@]1(O)C(=O)CO [Betamethasone (Celestone)] | 0.0397 | 1.3
c1ccc(CN(CC2=NCCN2)c2ccccc2)cc1 | 0.974 | 0.762
N#Cc1ccc2[nH]cc(CCCCN3CCN(c4ccc5oc(C(N)=O)cc5c4)CC3)c2c1 | 0.0415 | 0.987
COc1ccccc1OCC(O)COC(N)=O (stereo not drawn) | 0.207 | 0.692
CN/C(=N\CCSCc1nc[nH]c1C)NC#N | 0.567 | 1.05
COc1cc2nc(N3CCN(C(=O)C4COc5ccccc5O4)CC3)nc(N)c2cc1OC (stereo not drawn) [Doxazosin mesylate] | 0.0162 | 1.12
CC(C)[N+]1(C)[C@@H]2CC[C@H]1C[C@@H](OC(=O)C(CO)c1ccccc1)C2 (stereo partly drawn) | 0.206 | 0.856
CN1CCN2c3ccccc3Cc3ccccc3C2C1 (stereo not drawn) | 0.0802 | 1.52
CN(C)CCc1c[nH]c2ccc(Cn3cncn3)cc12 | 0.425 | 0.751
CCCc1nc2c(C)cc(-c3nc4ccccc4n3C)cc2n1Cc1ccc(-c2ccccc2C(=O)O)cc1 | 0.106 | 0.194
Cc1ccccc1N1C(=O)c2cc(S(N)(=O)=O)c(Cl)cc2NC1C (stereo not drawn) | 0.113 | 1.33
OC(CCN1CCCC1)(c1ccccc1)C1CCCCC1 (stereo not drawn) | 0.159 | 1.7
CNNCc1ccc(C(=O)NC(C)C)cc1 | 0.425 | 0.606
O=C1N=C(O)NC1(c1ccccc1)c1ccccc1 | 0.309 | 1.06

Structure (SMILES) | normalized GFP fluorescence [1] | normalized DsRed fluorescence [2]
CSCC[C@H](NC(=O)[C@H](Cc1c[nH]c2ccccc12)NC(=O)CCNC(=O)OC(C)(C)C)C(=O)N[C@@H](CC(=O)O)C(=O)N[C@@H](Cc1ccccc1)C(N)=O | 0.461 | 0.68
CC(C)n1c(/C=C/C(O)CC(O)CC(=O)O)c(-c2ccc(F)cc2)c2ccccc21 (stereo not drawn) | 0.0168 | 0.369
CN1CCN(CC/C=C2/c3ccccc3Sc3ccc(S(=O)(=O)N(C)C)cc32)CC1 | 0.0289 | 1.9
Oc1ccc(C2CNCCc3c2cc(O)c(O)c3Cl)cc1 (stereo not drawn) | 0.582 | 0.979
COc1ccc2c3c1O[C@H]1C[C@@H](O)C=C[C@@]31CCN(C)C2 | 0.508 | 0.677
CN(C)CCOC(=O)C(c1ccccc1)C1(O)CCCC1 (stereo not drawn) | 0.34 | 0.757
CN1CCC(=C2c3ccccc3CCc3cccnc32)CC1 | 0.396 | 0.798
CCN[C@H]1C[C@H](C)S(=O)(=O)c2sc(S(N)(=O)=O)cc21 [Dorzolamide HCL] | 0.422 | 0.697
COc1cc2nc(N(C)CCCNC(=O)C3CCCO3)nc(N)c2cc1OC (stereo not drawn) | 0.343 | 0.686
Cc1cc(O)cc(C)c1Cl | 0.0289 | 0.544
CS(=O)(=O)OCCCCOS(C)(=O)=O | 0.346 | 0.573
O=C(O)C(=O)O.[NH-][C@@H]1CCCC[C@H]1[NH-].[Pt+2] | 0.253 | 1.17
Clc1ccccc1CN1CCc2sccc2C1 | 0.281 | 0.684
COc1cc(C)c(/C=C/C(C)=C/C=C/C(C)=C/C(=O)O)c(C)c1C [Acitretin] | 0.0102 | 0.289
C[C@]12CCC(=O)C=C1[C@@H]1C[C@@H]1[C@H]1[C@@H]3[C@@H]4C[C@@H]4[C@@]4(CCC(=O)O4)[C@@]3(C)CC[C@@H]12 | 0.162 | 0.65
Cc1nnc(C(=O)NC(C)(C)c2nc(C(=O)NCc3ccc(F)cc3)c(O)c(=O)n2C)o1 [Raltegravir (MK-0518)] | 0.051 | 0.507
C[n+]1ccccc1/C=N/O | 0.332 | 0.9
Cc1ccc(S(=O)(=O)NC(=O)NN2CCCCCC2)cc1 | 0.372 | 0.655
C[C@H]1[C@H](NC(=O)/C(=N\OC(C)(C)C(=O)O)c2csc(N)n2)C(=O)N1S(=O)(=O)O [Aztreonam (Azactam, Cayston)] | 0.136 | 1.17
